These results are taken from PubChem BioAssay AID2553 (Johns Hopkins Ion Channel Center, 2010).

Among all 310,000 compounds or so, about 3,300 (1.1%) were called active.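 Rule for the calls: active = B-score under library mean minus 3 SD, initial fluorescence not abnormally high, positive integrated signal ratio; inactive = the rest.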 Only a selection was taken, and actives are over-represented in it overall.

In this experiment the target is Short transient receptor potential channel 6 (Mus musculus) (UniProt Q61143). The experiment in a line: mouse TRPC6 channel inhibitors, primary screen, cell-based, HEK293, membrane potential dye (AID 2553).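 For B-score: B-score derived from integrated fluorescence ratio over the kinetic read; more negative B-score means stronger inhibition of depolarization.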 To be noted: ACh-evoked depolarization, at 10 µM; hits give low values.
Sequence of Short transient receptor potential channel 6 (Mus musculus) (Q61143 whole entry, looked up): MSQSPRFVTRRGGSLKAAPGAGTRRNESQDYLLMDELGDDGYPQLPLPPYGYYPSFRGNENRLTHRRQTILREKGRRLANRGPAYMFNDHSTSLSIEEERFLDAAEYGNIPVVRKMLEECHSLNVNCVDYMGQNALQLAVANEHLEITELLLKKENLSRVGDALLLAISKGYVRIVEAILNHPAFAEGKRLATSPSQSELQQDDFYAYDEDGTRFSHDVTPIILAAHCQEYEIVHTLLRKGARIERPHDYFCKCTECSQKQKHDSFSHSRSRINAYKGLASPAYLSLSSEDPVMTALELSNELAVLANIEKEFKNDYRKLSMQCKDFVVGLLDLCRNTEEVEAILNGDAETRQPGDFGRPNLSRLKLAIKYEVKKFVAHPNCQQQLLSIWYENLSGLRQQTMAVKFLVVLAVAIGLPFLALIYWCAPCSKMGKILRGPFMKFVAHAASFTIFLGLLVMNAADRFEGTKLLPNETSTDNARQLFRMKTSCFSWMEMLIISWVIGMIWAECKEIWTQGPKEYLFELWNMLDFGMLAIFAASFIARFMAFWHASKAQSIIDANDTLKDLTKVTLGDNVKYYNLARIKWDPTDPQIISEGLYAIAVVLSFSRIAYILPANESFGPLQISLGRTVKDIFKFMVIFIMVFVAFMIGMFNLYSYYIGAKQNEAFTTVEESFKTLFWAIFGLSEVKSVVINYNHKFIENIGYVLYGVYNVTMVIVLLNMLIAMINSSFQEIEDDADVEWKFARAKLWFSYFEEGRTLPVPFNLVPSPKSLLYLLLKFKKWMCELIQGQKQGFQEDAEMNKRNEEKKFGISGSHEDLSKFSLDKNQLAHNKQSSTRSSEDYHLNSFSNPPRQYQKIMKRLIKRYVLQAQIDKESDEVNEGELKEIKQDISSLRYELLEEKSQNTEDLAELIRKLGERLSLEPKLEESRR
In the case of `c1ccc(-c2cnc(CN3CCN(c4ccccc4)CC3)o2)cc1`, the B-score result is “inactive”.
As for `Cn1c(=O)n(C)c2cc(C(=O)Nc3ccc4c(c3)OCO4)ccc21`, the figure is -7.03 (active); as for `COc1ccc(NC(=O)CN(C)C(=O)c2ccc(COc3ccccc3)o2)cc1`, “inactive”; as for `Cc1ccccc1N1CCN(S(=O)(=O)c2ccc3ccccc3c2)CC1`, “inactive”.
In the case of `COc1ccc(CC(=O)N[C@@H](CCSC)c2nc3ccccc3[nH]2)cc1`, the B-score entry is “inactive”.
In the case of `COc1ccc(S(=O)(=O)NCCOc2ccccc2)cc1F` it was “inactive”.
As for `COc1cc(NC(=O)C2CC(c3ccccc3O)=NO2)c(OC)cc1Cl` (stereo unspecified), the entry is “inactive”.
As for `CC(=O)NS(=O)(=O)c1ccc(N/C(N)=N/c2nc(C)cc(C)n2)cc1`, the entry is “inactive”; as for `CCN(CC)CCn1c2ccc(Cl)cc2c2nc(C)sc21`, -7.92 (active); as for `O=C(CCN1CCCCC1)N=Nc1c(O)[nH]c2ccccc12`, “inactive”.
On to `COc1ccc(C(=O)C2CCCN(Cc3ccc4nonc4c3)C2)c(C)c1` (stereo unspecified), for which the B-score entry is “inactive”.
As for `Nc1nc(-c2ccccc2)cc(-c2ccccc2)n1`, the entry is “inactive”; as for `CCOC(=O)c1cn(CC(=O)Nc2ccc(C(C)C)cc2)nn1`, “inactive”; as for `CCCN=C1NC(=O)C(CC(=O)NCCc2ccc(OC)c(OC)c2)S1` (stereo unspecified), “inactive”.
As for `CC(C)(C)n1nnnc1C(c1ccc2ncccc2c1)N1CCSCC1` (stereo unspecified), the figure is -11.5 (active); as for `Cc1cc(OCc2ccc(C(=O)Nc3ccc(C(=O)O)cc3)o2)ccc1Cl`, “inactive”.
As for `Cc1cccc(-c2nc(Nc3ccc(O)cc3)c3ccccc3n2)c1`, the entry is “inactive”; as for `O=C1CC(c2ccccc2)=NN1c1ccc([N+](=O)[O-])cc1`, -8.01 (active); as for `CCOC(=O)N1CCN(CCC(=O)Nc2cc(OC)ccc2OC)CC1`, “inactive”.
Turning to `COc1ccc(-c2nonc2NC(=O)c2oc3ccc(F)cc3c2C)cc1OC`, the B-score result is “inactive”.
As for `COCC(C)NCc1cc(Br)ccc1OC` (stereo unspecified), the entry is “inactive”; as for `CC(=O)Nc1ccc(NS(=O)(=O)c2cc(C)sc2C)cc1`, “inactive”; as for `C=C(C)c1cccc(C(C)(C)NC(=O)NCCN(CC)CC)c1`, -8.39 (active).
As for `CCC1=NN(C(=O)Cc2ccc([N+](=O)[O-])cc2)C(O)(c2ccc(Br)cc2)C1` (stereo unspecified), the entry is “inactive”; as for `c1ccc2c(c1)OCCOCCOCCO2`, “inactive”.
For `Cc1ccc(S(=O)(=O)N2CCN(C(=O)c3ccc(-n4cncn4)c([N+](=O)[O-])c3)CC2)cc1`, the B-score entry is “inactive”.
